Measured values taken from PubChem BioAssay (NCI).
Compounds without any hit were thinned out: in the full panel of roughly 83,000, 20% have a hit.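 48-hour exposure, single concentration, 96-well plates; percent growth endpoint where 0 means no net growth. Active: below 10.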 Active and inactive are the calls of the source.

How the values were obtained:
Experiment in all cases: NCI-60 one-dose screen, 48 h (100 = growth as untreated, 0 = no growth, -100 = all killed)
Details in all cases: 10 µM unless noted
[1] = test system: DU-145 prostate
[2] = test system: K-562 leukemia
[3] = test system: MALME-3M melanoma
[4] = test system: MDA-MB-231 breast
[5] = test system: RXF 393 renal
[6] = test system: SF-268 CNS
[7] = test system: SF-295 CNS
[8] = test system: SF-539 CNS
[9] = test system: UACC-257 melanoma
[10] = test system: M14 melanoma

Measured: growth

Cc1ccc(-c2nc(C(Cl)Cl)nc3cc(C)nn23)cc1
active: [1] -12.6% | [3] -12.2% | [4] 8.58% | [5] -66% | [10] -9.67%
inactive: [2] 11.2% | [6] 21.4% | [7] 17.8% | [8] 35.1% | [9] 55.8%

CCCCCCCCn1ccc2cc(NC(=O)Cn3cc(CN4CCN(CC)CC4)nn3)ccc21
inactive: [1] 90.6% | [4] 45.8% | [5] 67.7% | [6] 76.7% | [7] 13.7% | [8] 82.7% | [9] 79.4%
active: [2] 3.41% | [3] -11.1% | [10] -64.3%

Cc1ccc(-c2cc(C(=O)N3N=C(c4ccc(N)cc4)CC3c3ccc(Cl)cc3)c3ccccc3n2)cc1 (stereo not given)
active: [2] 7.72% | [5] -0.262% | [8] -2.29% | [10] -24%
inactive: [1] 18.6% | [3] 67% | [4] 44.5% | [6] 38.9% | [7] 21.4% | [9] 43.7%

COc1cc2c(/C=C3\C(=O)Nc4ccccc43)c(C(=O)O)[nH]c2cc1C
inactive: [1] 118% | [2] 103% | [3] 99.5% | [4] 87.9% | [5] 107% | [6] 96.6% | [7] 101% | [8] 101% | [9] 106% | [10] 105%

O=C1Nc2ccc(F)cc2/C1=C\c1nc(-c2ccccc2F)n2ccccc12
inactive: [2] 102% | [3] 83.3% | [4] 98.5% | [5] 84.5% | [6] 85.1% | [7] 104% | [8] 64.7% | [9] 96.2% | [10] 97%
active: [1] -7.63%

Clc1nn2c(Cn3cnc4c(NCc5ccccc5)ncnc43)nnc2c2ccccc12
inactive: [1] 36.7% | [2] 42.7% | [3] 27.8% | [4] 26.6% | [5] 39% | [6] 41.9% | [7] 63.2% | [8] 50.7% | [9] 39.1% | [10] 19.7%

N#CC(C#N)N=Nc1ccc(Cl)cc1Cl
inactive: [1] 80.8% | [2] 40.7% | [3] 77.3% | [4] 68.2% | [5] 116% | [6] 103% | [7] 100% | [8] 74.7% | [9] 87.3% | [10] 81.8%

Cn1ccnc1C(=O)/C=C/c1ccc(C(=O)Nc2ccc(F)cc2)cc1
active: [2] 4.37% | [5] 5.96% | [7] 6.55% | [8] -40.1%
inactive: [1] 19.9% | [3] 66.4% | [4] 18.7% | [6] 14.4% | [9] 62.2% | [10] 17.6%

CN(Cc1cnc2nc(N)nc(N)c2n1)c1c(Cl)cc(C(=O)NC(CCC(=O)O)C(=O)O)cc1Cl (stereo not given)
inactive: [1] 23.8% | [2] 21.6% | [3] 68.5% | [4] 68% | [5] 30.9% | [6] 28.4% | [8] 21.4% | [9] 33.8% | [10] 21.3%
active: [7] 2.98%

N#CCC1=NC(c2cccs2)=Nc2ccccc2S1
inactive: [1] 109% | [2] 86.5% | [3] 99% | [4] 90.1% | [5] 105% | [6] 94% | [7] 103% | [8] 101% | [9] 94.4% | [10] 94%

Cc1cc(C(=O)Nc2cc(Nc3ncccc3-c3ncnc4nc[nH]c34)ccc2F)cc(C(F)(F)F)c1
inactive: [1] 74.8% | [3] 108% | [4] 22.9% | [5] 100% | [6] 67.3% | [7] 78.4% | [8] 21.4% | [9] 10.7%
active: [2] 4.38% | [10] 5.2%

Cn1c(/C=C/[N+](=O)[O-])cc2ccccc21
active: [1] -8.11% | [2] 7.24% | [5] -97.1% | [8] -53.4% | [9] -5.1% | [10] -70.1%
inactive: [3] 91.4% | [4] 63% | [6] 93.4% | [7] 40.4%

CC(C)CCC[C@@H](C)C1CCC2C3CCC4=C/C(=N/OCCN(C)C)CC[C@]4(C)C3CC[C@@]21C (stereo not given in full)
inactive: [1] 91.7% | [2] 73.6% | [3] 91.2% | [4] 89.4% | [5] 91.6% | [6] 65.9% | [7] 68.4% | [8] 93.2% | [9] 97.5% | [10] 93.3%

COc1ccc2[nH]cc(-c3nc(-c4cn(C)c5ccncc45)cs3)c2c1
active: [1] 2.58% | [2] -26.3% | [4] -61.7% | [5] -86.8% | [8] -70.6% | [10] -88.7%
inactive: [3] 86.9% | [6] 87.1% | [7] 76.3% | [9] 92.7%

O=C(/C=C/c1ccccc1)Nc1ncc(Cc2ccccc2)s1
active: [7] -10.7% | [8] -22.2% | [10] 5.78%
inactive: [1] 16% | [2] 10.5% | [3] 44.3% | [4] 33.4% | [5] 10.9% | [6] 39.4% | [9] 48.3%

Cn1c(=O)c2c(nc(NC3=NS(=O)(=O)c4ccccc43)n2Cc2ccccc2)n(C)c1=O
inactive: [1] 108% | [2] 104% | [3] 109% | [4] 90.4% | [5] 78.3% | [6] 96.7% | [7] 103% | [8] 100% | [9] 109% | [10] 106%

COc1ccccc1-n1c(-c2cc(O)ccc2C)cn2c3c(=O)[nH]c(=O)n(C)c3nc12
inactive: [1] 79.3% | [2] 25.3% | [3] 89.9% | [4] 41.2% | [5] 19.2% | [6] 60.3% | [7] 89.8% | [8] 72.6% | [9] 83.8% | [10] 92.2%

Cc1ccc(Nc2nc(-c3ccc(F)cc3)c(C#N)c(=O)n2C)cc1
inactive: [1] 72.7% | [2] 97.6% | [3] 45.8% | [4] 23.4% | [5] 50.2% | [6] 66.5% | [7] 79.1% | [8] 64.8% | [9] 74.5% | [10] 77.9%

N#C/C(=C\c1ccc(-c2ccc(Cl)cc2)o1)c1ccc(Cl)cc1
inactive: [1] 82.1% | [2] 82.4% | [3] 62.9% | [4] 32.6% | [5] 62.8% | [6] 81.2% | [7] 51.9% | [8] 56.9% | [9] 100% | [10] 81.4%

COc1cc(Nc2c3ccc(Cl)cc3nc3ccc(OC)cc23)c2ncccc2c1
inactive: [1] 39.4% | [2] 53.2% | [3] 32.1% | [4] 34% | [5] 45.5% | [6] 43.3% | [7] 46.2% | [8] 45% | [9] 59.6% | [10] 49.5%

CC(C)(C)c1cc(C=Nc2cccc(C(F)(F)F)c2)c(O)c(C(C)(C)C)c1
inactive: [1] 107% | [2] 70.2% | [3] 108% | [4] 98.3% | [5] 94.3% | [6] 90.1% | [7] 97.4% | [8] 101% | [9] 78.7% | [10] 100%

N=c1sc(Cc2cc(Cl)ccc2Cl)cn1CC(=O)c1ccccc1
inactive: [1] 68.7% | [2] 17% | [3] 44.6% | [4] 54.9% | [5] 77.1% | [6] 58.9% | [7] 57.3% | [8] 64.1% | [9] 60.3% | [10] 21.1%

Cc1ccc2[nH]c(=O)c3c(c2c1)OC(N)=C(C#N)C31C(=O)c2cccc3cccc1c23 (stereo not given)
inactive: [1] 101% | [2] 87.8% | [3] 99.2% | [4] 87.4% | [5] 97% | [6] 94.6% | [7] 104% | [8] 95.9% | [9] 108% | [10] 98.2%

O=C1CC2C=CCN2C=C1NC(=O)C1CCCCC1 (stereo not given)
inactive: [1] 98.9% | [2] 99.9% | [3] 78% | [4] 108% | [5] 104% | [6] 95.5% | [7] 98.5% | [8] 98.4% | [9] 97.8% | [10] 114%

CCCCCn1sc(=O)n(Cc2ccc(CNC(=O)OCc3ccc4c(Cl)cc(Cl)c(O)c4n3)cc2)c1=O
inactive: [1] 63.9% | [2] 45.8% | [3] 70.4% | [4] 75.6% | [5] 32.5% | [6] 66.6% | [7] 35.1% | [8] 77.1% | [9] 87.9% | [10] 58.8%

O=C(CCC(=O)c1nc2ncccc2[nH]1)NN1C(=O)CSC1c1ccc(Cl)cc1 (stereo not given)
inactive: [1] 103% | [2] 98.2% | [3] 93% | [4] 98% | [5] 103% | [6] 91.2% | [7] 108% | [8] 103% | [9] 105% | [10] 98%

CC(C)(C)C(=O)/C=C/c1ccc([N+](=O)[O-])cc1
inactive: [1] 80.2% | [2] 13.3% | [3] 103% | [4] 81.2% | [5] 93.7% | [6] 90.1% | [7] 93.3% | [8] 86.9% | [9] 50% | [10] 70.9%
